Measured values published in the supplement of paper PMC10849652.
The full data set covers some 7,900 targets. This sample favours those with a hit. About 0.6% of all pairs of compound and target were hits. Unmarked numbers belong to inactive results.

Legend:
Experiment in all cases: log2 fold change, soluble protein after heating vs DMSO (PISA); higher = thermal stabilisation; K562 cells, 10 uM, 30 min; active = over 0.2 and 3.5 SD of the protein, either way, in both replicates (recomputed)
[1] = compound: CC[C@@H]1C(=O)N(C)c2cnc(Nc3ccc(C(=O)NC4CCN(C)CC4)cc3OC)nc2N1C1CCCC1
How it was run: (§1)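 Values are thermal stability changes relative to control samples and are taken from duplicates. They are stated as log2 fold changes. Before quantification by TMTpro 16plex LC-MS/MS with equalised channel sums, K562 cells at 2×10^6 cells/mL were treated with 10 μM compound for 30 min, heated in aliquots for 3 min across 48°C-58°C, pooled, extracted in PBS with 0.5% NP-40 at 4°C, and centrifuged at 21,000xg for 90 min to give the soluble supernatant.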

volasertib = compound: CC[C@@H]1C(=O)N(C)c2cnc(Nc3ccc(C(=O)N[C@H]4CC[C@H](N5CCN(CC6CC6)CC5)CC4)cc3OC)nc2N1C(C)C [volasertib]
How it was run: as §1

[2] = compound: CC[C@H](C)N1C=C(C2=C(C=C(C=C21)C3=CN=C(C=C3)N4CCNCC4)C(=O)NCC5=C(C=C(NC5=O)C)C)C
How it was run: as §1

epoxomicin = compound: CC[C@H](C)[C@@H](C(=O)N[C@@H]([C@@H](C)O)C(=O)N[C@@H](CC(C)C)C(=O)[C@]1(CO1)C)NC(=O)[C@H]([C@@H](C)CC)N(C)C(=O)C [epoxomicin]
How it was run: as §1

[3] = compound: CCn1c(C(=O)N(C2CC2)C2CC2)cc2c3c(ncn3C)c(Nc3cc(C)n(C)n3)nc21
How it was run: as §1

[4] = compound: CCn1cc(-c2ccnc3[nH]c(-c4cccc(CN(C)C)c4)cc23)c(-c2ccc(NC(=O)N(C)C)cc2)n1
How it was run: as §1

[5] = compound: CN(C)CC(=O)Nc1ccc2[nH]c(=O)c3ccccc3c2c1
How it was run: as §1

rosiglitazone = compound: CN(CCOC1=CC=C(C=C1)C[C@H]2C(=O)NC(=O)S2)C3=CC=CC=N3 (racemic) [rosiglitazone]
How it was run: as §1

[6] = compound: CN1C2=C(C3=C1C(=O)N(N=C3)CC4=CC(=CC=C4)N)SC(=C2)S(=O)C
How it was run: as §1

[7] = compound: CN1CCC(CNc2ccc3ncc(-c4cccc(OC(F)(F)F)c4)n3n2)CC1
How it was run: as §1

saracatinib = compound: CN1CCN(CCOc2cc(OC3CCOCC3)c3c(Nc4c(Cl)ccc5c4OCO5)ncnc3c2)CC1 [saracatinib]
How it was run: as §1

sotrastaurin = compound: CN1CCN(c2nc(C3=C(c4c[nH]c5ccccc45)C(=O)NC3=O)c3ccccc3n2)CC1 [sotrastaurin]
How it was run: as §1

alvocidib = compound: CN1CC[C@H](c2c(O)cc(O)c3c(=O)cc(-c4ccccc4Cl)oc23)[C@H](O)C1 [alvocidib]
How it was run: as §1

Tubastatin A = compound: CN1CCc2c(c3ccccc3n2Cc2ccc(C(=O)NO)cc2)C1 [Tubastatin A]
How it was run: as §1

[8] = compound: CNC(=O)C1=CC=CC=C1NC2=NC(=NC=C2Cl)NC3=C(C=C(C=C3)N4CCOCC4)OC
How it was run: as §1

defactinib = compound: CNC(=O)c1ccc(Nc2ncc(C(F)(F)F)c(NCc3nccnc3N(C)S(C)(=O)=O)n2)cc1 [defactinib]
How it was run: as §1

rucaparib = compound: CNCc1ccc(-c2[nH]c3cc(F)cc4c3c2CCNC4=O)cc1 [rucaparib]
How it was run: as §1

[9] = compound: CNc1nc(-c2ccc3c(N)n[nH]c3c2)cc(N2C[C@@H](C(=O)NC3CCCCC3)CC[C@H]2C)n1
How it was run: as §1

encorafenib = compound: COC(=O)N[C@@H](C)CNc1nccc(-c2cn(C(C)C)nc2-c2cc(Cl)cc(NS(C)(=O)=O)c2F)n1 [encorafenib]
How it was run: as §1

[10] = compound: COC(=O)[C@H](CCSC)NC(=O)C1=C(C=C(C=C1)NC[C@H](CS)N)C2=CC=CC=C2
How it was run: as §1

Sequence of UniProt P17844 (P17844 whole entry, looked up): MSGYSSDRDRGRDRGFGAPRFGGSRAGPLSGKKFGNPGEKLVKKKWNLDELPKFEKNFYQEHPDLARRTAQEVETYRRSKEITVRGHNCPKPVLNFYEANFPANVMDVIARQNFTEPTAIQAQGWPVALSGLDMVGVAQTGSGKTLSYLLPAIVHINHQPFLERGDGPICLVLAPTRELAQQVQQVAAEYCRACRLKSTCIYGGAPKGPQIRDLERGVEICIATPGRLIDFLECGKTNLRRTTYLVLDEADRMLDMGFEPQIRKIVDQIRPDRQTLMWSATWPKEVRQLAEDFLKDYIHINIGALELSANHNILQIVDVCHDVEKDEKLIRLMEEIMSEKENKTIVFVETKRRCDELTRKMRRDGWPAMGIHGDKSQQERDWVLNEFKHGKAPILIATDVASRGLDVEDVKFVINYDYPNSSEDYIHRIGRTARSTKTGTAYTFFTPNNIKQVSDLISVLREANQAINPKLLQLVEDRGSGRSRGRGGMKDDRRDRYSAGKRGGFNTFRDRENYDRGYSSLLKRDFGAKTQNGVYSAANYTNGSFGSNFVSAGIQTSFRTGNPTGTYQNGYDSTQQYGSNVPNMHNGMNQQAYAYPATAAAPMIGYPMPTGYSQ
Sequence of UniProt Q96G46 (Q96G46 whole entry, looked up): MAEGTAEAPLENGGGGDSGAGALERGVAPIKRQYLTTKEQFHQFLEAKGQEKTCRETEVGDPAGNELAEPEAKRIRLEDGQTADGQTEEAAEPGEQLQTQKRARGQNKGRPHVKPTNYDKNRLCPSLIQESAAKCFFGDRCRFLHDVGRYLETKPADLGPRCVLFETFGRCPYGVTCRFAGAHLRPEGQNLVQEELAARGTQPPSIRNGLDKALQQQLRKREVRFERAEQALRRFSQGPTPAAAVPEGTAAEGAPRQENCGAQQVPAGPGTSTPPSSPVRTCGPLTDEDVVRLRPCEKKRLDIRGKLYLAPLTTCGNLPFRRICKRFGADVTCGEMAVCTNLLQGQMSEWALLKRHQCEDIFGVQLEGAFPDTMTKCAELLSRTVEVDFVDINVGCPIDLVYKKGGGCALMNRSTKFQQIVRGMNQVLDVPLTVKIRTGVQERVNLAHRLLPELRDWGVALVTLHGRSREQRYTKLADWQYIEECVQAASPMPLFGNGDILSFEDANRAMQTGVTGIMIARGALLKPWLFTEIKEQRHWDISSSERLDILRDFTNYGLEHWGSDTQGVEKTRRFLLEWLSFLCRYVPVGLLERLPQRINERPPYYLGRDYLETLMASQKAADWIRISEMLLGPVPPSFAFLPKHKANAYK
Sequence of UniProt O00471 (O00471 whole entry, looked up): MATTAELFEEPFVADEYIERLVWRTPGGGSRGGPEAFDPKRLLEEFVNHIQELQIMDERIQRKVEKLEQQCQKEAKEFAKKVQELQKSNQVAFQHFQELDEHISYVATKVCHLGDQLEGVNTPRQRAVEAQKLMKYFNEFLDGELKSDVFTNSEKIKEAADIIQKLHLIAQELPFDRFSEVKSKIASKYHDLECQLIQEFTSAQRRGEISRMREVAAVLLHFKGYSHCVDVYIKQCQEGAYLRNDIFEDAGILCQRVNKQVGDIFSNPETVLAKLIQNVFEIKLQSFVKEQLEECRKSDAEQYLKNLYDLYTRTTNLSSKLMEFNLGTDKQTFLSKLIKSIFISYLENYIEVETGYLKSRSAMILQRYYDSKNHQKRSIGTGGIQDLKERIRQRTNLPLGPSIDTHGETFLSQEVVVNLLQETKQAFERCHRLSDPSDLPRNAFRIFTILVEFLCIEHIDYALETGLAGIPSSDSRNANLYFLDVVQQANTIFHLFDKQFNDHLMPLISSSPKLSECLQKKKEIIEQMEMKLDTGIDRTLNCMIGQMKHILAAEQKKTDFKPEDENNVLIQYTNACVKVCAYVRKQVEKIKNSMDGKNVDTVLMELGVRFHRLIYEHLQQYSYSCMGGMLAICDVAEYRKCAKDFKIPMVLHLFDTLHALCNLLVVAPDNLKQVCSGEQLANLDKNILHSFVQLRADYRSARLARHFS
Sequence of UniProt Q9NXW2 (Q9NXW2 whole entry, looked up): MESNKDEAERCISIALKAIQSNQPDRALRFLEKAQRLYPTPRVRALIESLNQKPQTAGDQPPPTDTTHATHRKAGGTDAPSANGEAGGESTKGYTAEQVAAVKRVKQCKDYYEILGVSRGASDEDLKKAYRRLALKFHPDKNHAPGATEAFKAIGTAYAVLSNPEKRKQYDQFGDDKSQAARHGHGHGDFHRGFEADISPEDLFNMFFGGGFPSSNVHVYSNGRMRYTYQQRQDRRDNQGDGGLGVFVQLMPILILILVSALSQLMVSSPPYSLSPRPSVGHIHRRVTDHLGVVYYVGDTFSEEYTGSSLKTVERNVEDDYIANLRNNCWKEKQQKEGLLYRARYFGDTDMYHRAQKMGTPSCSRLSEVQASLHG
Sequence of UniProt Q96KP1 (Q96KP1 whole entry, looked up): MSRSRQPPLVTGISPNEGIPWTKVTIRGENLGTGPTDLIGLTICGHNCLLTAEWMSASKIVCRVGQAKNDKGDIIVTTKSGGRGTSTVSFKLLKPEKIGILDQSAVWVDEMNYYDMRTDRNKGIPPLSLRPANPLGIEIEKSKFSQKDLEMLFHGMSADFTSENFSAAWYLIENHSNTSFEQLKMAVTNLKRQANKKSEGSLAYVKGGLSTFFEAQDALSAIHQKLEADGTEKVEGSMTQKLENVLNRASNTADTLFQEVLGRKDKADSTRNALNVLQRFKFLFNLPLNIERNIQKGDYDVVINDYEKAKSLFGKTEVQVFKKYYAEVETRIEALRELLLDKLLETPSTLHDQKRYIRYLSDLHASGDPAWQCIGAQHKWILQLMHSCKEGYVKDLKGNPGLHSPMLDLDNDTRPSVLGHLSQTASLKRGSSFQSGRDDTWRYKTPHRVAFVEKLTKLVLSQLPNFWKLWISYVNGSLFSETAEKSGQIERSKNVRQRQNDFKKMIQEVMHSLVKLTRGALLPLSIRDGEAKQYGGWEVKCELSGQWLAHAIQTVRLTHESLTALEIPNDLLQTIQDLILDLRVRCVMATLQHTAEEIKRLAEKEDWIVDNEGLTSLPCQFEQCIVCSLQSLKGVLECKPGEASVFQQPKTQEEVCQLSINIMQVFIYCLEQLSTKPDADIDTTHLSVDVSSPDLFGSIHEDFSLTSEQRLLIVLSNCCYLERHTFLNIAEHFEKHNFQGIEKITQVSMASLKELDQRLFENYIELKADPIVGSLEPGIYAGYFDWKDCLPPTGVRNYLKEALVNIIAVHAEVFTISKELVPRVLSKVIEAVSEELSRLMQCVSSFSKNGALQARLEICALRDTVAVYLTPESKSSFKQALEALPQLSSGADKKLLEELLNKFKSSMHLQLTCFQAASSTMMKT
Sequence of UniProt Q9NX74 (Q9NX74 whole entry, looked up): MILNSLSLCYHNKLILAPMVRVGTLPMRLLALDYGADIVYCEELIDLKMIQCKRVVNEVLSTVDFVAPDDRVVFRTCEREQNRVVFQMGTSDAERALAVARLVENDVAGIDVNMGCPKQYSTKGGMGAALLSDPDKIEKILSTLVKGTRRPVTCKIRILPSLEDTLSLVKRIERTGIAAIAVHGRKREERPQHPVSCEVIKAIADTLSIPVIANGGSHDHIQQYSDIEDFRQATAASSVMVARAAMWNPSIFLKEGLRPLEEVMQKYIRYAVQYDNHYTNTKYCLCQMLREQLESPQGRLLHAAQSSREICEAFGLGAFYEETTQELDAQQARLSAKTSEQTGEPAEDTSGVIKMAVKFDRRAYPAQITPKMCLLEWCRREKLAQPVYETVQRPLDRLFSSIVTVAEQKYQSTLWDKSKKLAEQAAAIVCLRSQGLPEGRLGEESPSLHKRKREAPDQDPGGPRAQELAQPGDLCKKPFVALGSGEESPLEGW
Sequence of UniProt Q96F86 (Q96F86 whole entry, looked up): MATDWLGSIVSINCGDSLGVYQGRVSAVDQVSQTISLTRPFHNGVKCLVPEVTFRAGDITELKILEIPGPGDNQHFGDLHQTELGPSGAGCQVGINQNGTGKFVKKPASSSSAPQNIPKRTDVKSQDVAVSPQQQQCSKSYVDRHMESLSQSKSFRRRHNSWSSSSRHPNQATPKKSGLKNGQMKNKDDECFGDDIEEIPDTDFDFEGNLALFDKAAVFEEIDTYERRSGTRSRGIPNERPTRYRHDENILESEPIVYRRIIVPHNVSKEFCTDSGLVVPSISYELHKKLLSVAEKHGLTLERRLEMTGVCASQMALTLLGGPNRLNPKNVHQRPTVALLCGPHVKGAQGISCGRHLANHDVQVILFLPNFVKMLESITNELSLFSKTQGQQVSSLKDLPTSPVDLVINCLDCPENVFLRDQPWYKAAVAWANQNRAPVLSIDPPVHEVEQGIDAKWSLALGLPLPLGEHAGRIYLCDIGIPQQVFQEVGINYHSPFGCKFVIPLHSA
Sequence of UniProt Q9BW60 (Q9BW60 whole entry, looked up): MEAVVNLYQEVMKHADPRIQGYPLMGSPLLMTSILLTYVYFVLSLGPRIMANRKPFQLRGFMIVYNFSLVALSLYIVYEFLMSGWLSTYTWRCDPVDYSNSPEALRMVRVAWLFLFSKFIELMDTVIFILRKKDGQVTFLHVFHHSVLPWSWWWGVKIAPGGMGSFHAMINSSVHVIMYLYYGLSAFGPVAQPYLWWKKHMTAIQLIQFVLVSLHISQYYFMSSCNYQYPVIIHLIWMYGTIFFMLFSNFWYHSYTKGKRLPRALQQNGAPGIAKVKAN
Sequence of UniProt O75822 (O75822 whole entry, looked up): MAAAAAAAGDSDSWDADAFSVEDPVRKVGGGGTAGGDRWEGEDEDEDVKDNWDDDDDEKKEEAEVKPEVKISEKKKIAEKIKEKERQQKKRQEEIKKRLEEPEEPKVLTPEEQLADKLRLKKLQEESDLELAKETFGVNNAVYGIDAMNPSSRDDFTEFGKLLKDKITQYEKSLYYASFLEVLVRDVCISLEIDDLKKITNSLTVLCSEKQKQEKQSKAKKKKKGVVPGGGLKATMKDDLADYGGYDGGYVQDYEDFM
Sequence of UniProt P00374 (P00374 whole entry, looked up): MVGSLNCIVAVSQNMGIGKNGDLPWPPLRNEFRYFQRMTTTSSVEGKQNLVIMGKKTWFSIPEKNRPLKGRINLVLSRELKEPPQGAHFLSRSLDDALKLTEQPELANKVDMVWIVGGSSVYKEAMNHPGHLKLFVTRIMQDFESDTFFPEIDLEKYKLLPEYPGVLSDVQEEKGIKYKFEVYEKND

Target	log2 fold change [1]	log2 fold change (volasertib)	log2 fold change [2]	log2 fold change (epoxomicin)	log2 fold change [3]	log2 fold change [4]	log2 fold change [5]	log2 fold change (rosiglitazone)	log2 fold change [6]	log2 fold change [7]	log2 fold change (saracatinib)	log2 fold change (sotrastaurin)	log2 fold change (alvocidib)	log2 fold change (Tubastatin A)	log2 fold change [8]	log2 fold change (defactinib)	log2 fold change (rucaparib)	log2 fold change [9]	log2 fold change (encorafenib)	log2 fold change [10]
DBN1 isoform 3 (UniProt Q16643)	0.026	-0.189	0.089	-0.014	0.017	0.087	-0.047	-0.021	0.05	-0.011	0.121	0.001	-0.044	-0.094	-0.042	-0.06	0.041	-0.011	0.097	-0.033
EXOC2 (UniProt Q96KP1)	-0.13	-0.463	-0.041	0	-0.089	0.044	0.058	0.01	0.123	-0.386 (active)	-0.058	-0.214	-0.01	0.044	0.064	-0.096	0.136	-0.004	0.126	-0.085
DNAJB12 (UniProt Q9NXW2)	-0.045	-0.123	-0.033	-0.003	-0.096	0.024	0.022	0.023	0.068	-0.081	0.022	0.068	-0.006	-0.006	0.024	-0.03	0.079	-0.011	-0.018	-0.021
DUS3L (UniProt Q96G46)	-0.162	-0.331 (active)	0.017	0.087	0.004	0.02	0.028	0.007	0.021	-0.04	0.02	-0.155	-0.037	-0.028	0.022	-0.148	0.204	-0.033	0.016	0.003
EXOC5 (UniProt O00471)	-0.236	-0.596 (active)	0.093	0.041	-0.046	0.022	0.066	0.044	0.054	-0.215	-0.043	-0.209	-0.008	0.015	0.042	-0.064	0.091	-0.06	0.083	-0.071
DLD (UniProt P09622)	0.043	0.143	-0.028	-0.015	0.049	-0.007	-0.012	-0.008	-0.035	-0.118	0.055	0.015	0.026	-0.029	0.008	0.01	-0.041	-0.023	-0.011	0.047
ELOVL1 (UniProt Q9BW60)	-0.217	-0.127	-0.011	0.003	-0.044	0.032	0.116	0.002	-0.068	-0.691 (active)	0.015	0.037	-0.011	-0.015	-0.223	-0.029	0.05	0.017	-0.011	0
DNAH5 (UniProt Q8TE73)	0.042	0.01	-0.079	-0.052	-0.015	-0.009	-0.031	-0.044	0.029	0.03	0.058	0.017	0.044	0.058	-0.057	0.015	-0.071	-0.099	-0.006	-0.072
EDC3 (UniProt Q96F86)	-0.006	-0.192	0.057	0.003	-0.03	-0.031	0.058	0.067	0.094	-0.251	-0.041	-0.304	-0.021	0.053	-0.021	-0.04	0.015	-0.237	0.048	0.005
DUS2 (UniProt Q9NX74)	-0.052	-0.242	0.037	0.059	-0.059	-0.029	0.055	0.063	0.115	-0.02	0.112	-0.098	-0.041	0.041	-0.048	-0.093	0.042	-0.113	0.09	-0.02
EXOC7 (UniProt Q9UPT5)	-0.156	-0.619 (active)	0.09	0.048	-0.091	0.015	0.006	0.048	0.033	-0.317 (active)	0.024	-0.218	-0.039	0.029	-0.04	-0.06	-0.01	-0.077	0.006	-0.047
DDX46 (UniProt Q7L014)	-0.259	-0.275	0.087	0.192	-0.211	-0.129	0.133	0.106	-0.066	0.087	0	-0.197	-0.157	0.101	0.054	-0.296	-0.125	0.028	0.05	-0.085
DHFR (UniProt P00374)	0.002	-0.11	0.088	-0.013	-0.101	-0.077	0.091	0.046	0.113	1.64 (active)	-0.193	1.66 (active)	0.215	1.77 (active)	-0.115	-0.109	0.39	0.036	0.109	-0.059
DDX5 (UniProt P17844)	-0.426 (active)	-0.589 (active)	0.103	0.149	-0.115	-0.083	0.101	0.066	0.018	0.019	-0.055	-0.206	-0.07	0.041	0.025	-0.206	-0.075	-0.021	0.14	-0.085
EIF3J (UniProt O75822)	-0.061	0.005	0.011	0.055	0	0.001	-0.008	0.019	-0.061	0.226	-0.042	-0.028	0.006	-0.005	0.019	0.019	-0.072	-0.037	-0.008	-0.029
EHBP1L1 (UniProt Q8N3D4)	-0.035	-0.307 (active)	0.091	0.072	0.012	-0.055	0.029	0.094	0.077	0.101	-0.065	-0.082	-0.049	0.098	-0.002	-0.089	0.1	-0.008	0.127	-0.017
